Data taken from PubChem BioAssay (NCATS).
Inconclusive results are not listed. A call without a number means that no potency is given here. Calls of active or inactive are those of the source. Calls come from the whole dose curve.

biological target: Retinoic acid receptor RXR-alpha (Homo sapiens) (UniProt P19793); experiment: qHTS assay for small molecule agonists of retinoid X receptor alpha signaling (AID 588544); details: HEK293T RXRa-UAS-bla, beta-lactamase reporter, 18 h; series mostly up to 76.7 µM
Sequence (P19793 whole entry, looked up): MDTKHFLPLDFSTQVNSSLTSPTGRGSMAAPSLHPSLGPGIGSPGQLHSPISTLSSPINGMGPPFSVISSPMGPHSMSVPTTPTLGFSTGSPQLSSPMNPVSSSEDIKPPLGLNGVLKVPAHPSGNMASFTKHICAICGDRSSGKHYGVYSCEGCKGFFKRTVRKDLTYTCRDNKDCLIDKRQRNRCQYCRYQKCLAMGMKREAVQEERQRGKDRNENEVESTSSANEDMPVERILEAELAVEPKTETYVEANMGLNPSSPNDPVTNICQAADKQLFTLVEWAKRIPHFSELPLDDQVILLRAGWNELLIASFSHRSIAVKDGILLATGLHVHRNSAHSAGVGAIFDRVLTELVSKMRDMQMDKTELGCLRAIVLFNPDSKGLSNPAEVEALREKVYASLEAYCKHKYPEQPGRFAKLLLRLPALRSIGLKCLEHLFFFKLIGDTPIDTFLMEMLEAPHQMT
Text: NIH Chemical Genomics Center [NCGC] U.S. Environmental Protection Agency [EPA] National Institutes of Environmental Health Sciences [NIEHS] National Toxicology Program [NTP] NCGC Assay Overview The Retinoid X receptor (RXR), a nuclear hormone receptor is expressed in liver, spleen, placenta, epidermis, central nervous system. These receptors are able to form homo and heterodimers with other nuclear receptors and due to this heterodimerizing ability, RXR functions as master regulators producing diverse physiological effects. Three subtypes of RXR exist; alpha, beta and gamma. Retinoid X receptor alpha (RXR-alpha) has potential roles in metabolic signaling pathways, skin alopecia, dermal cysts, cardiac development, insulin sensitization etc. Therefore screening environmental chemicals on RXR-alpha signaling can be used for the studies focused on such therapeutic applications.
NCGC Assay Protocol Summary Using a beta-lactamase reporter-gene under control of Retinoid X receptor--alpha (RXR-alpha) response element, a cell-based assay [GeneBLAzer (RXR-alpha -UAS-bla assay developed by Invitrogen] was used to measure RXR-alpha ligands signaling. GeneBLAzer RXR-alpha -UAS-bla HEK293T cells were used with assay medium containing 2% charcoal-stripped FBS. The assay was performed in clear bottom black Greiner 1536-well plates. 9-cis-retinoic acid was used in the screen as the positive control. Library compounds were measured for their ability to stimulate the reporter gene activity. Compounds were screened in a titration series in 1536-well format. The fluorescence intensity (405 nm excitation, 460/530 nm emission) was measured using an EnVision plate reader. Data was normalized relative to 9-cis-retinoic acid control (500 nM, 100%), and DMSO only wells (basal, 0%). Concentration-response titration points for each compound were fitted to the Hill equation yielding concentrations of half-maximal stimulation (EC50) and maximal response (efficacy) values. qHTS protocol for RXR-alpha beta-lactamase assay in agonist mode [Step] [Parameter] [Value] [Description] 1. Reagent; 6 uL; 2500 cells/well 2. Incubation; 37 C for 4 hrs 3. Compounds; 23 nL; 0.59 nM to 92 uM 4. Controls (9-cis-retinoic acid); 23 nL, - One column with dose response, start 38 uM, 1:3 dilutions in duplicates - Final concentrations of 500 nM and 50 nM in two columns 5. Incubation; 37 C for 18 hrs 6. Detection reagent; 1 uL of CCF4-dye 7. Incubation; RT for 2 hrs 8. Detection; Fluorescence; Envision plate reader

Row | Compound | Potency
1 | CC(CCC(=O)O)(c1ccc(O)cc1)c1ccc(O)cc1 | inactive
2 | CCCCCCCC/C=C\CCCCCCCC(=O)N(CCO)CCO | inactive
3 | Cc1cccnc1 | inactive
4 | Cc1c(C(=O)O)c(O)cc2c1C(=O)c1c(O)c([C@H]3O[C@H](CO)[C@@H](O)[C@H](O)[C@H]3O)c(O)c(O)c1C2=O | inactive
5 | Nc1cnn([C@@H]2O[C@H](CO)[C@@H](O)[C@H]2O)c(=O)n1 | inactive
6 | Nc1cc([N+](=O)[O-])ccc1O | inactive
7 | Cc1cc(-c2ccc(N=Nc3cc(S(=O)(=O)O)c4ccccc4c3N)c(C)c2)ccc1N=Nc1cc(S(=O)(=O)O)c2ccccc2c1N | inactive
8 | CCCC(=O)OC(=O)CCC | inactive
9 | O=[N+]([O-])c1cccc(I)c1 | inactive
10 | CCNC(=S)NCC | inactive
11 | CC(=O)Nc1cccc(C)c1 | inactive
12 | COc1ccc([N+](=O)[O-])cc1N | inactive
13 | C=Cc1cccc(C)c1 | inactive
14 | Cc1ccc(C(=O)O)cc1[N+](=O)[O-] | inactive
15 | c1ccc(CSCc2ccccc2)cc1 | inactive
16 | CCCCCCN | inactive
17 | C=C(C#N)C(=O)OCC | inactive
18 | NC(=O)c1ccc([N+](=O)[O-])cc1 | inactive
19 | O=[N+]([O-])c1ccccc1Nc1ccccc1 | inactive
20 | Nc1ccc(N)c(Cl)c1 | inactive

Row | Compound | Potency
21 | Nc1ccc2c(c1)C(=O)c1ccccc1C2=O | inactive
22 | Cc1ccccc1OCC1CO1 (stereo not given) | inactive
23 | CC(=O)CC(=O)Nc1ccccc1 | inactive
24 | OC1CCCCC1 | inactive
25 | Brc1cc(Oc2cc(Br)c(Br)c(Br)c2Br)c(Br)c(Br)c1Br | inactive
26 | O=C(OCc1ccccc1)c1ccccc1O | inactive
27 | C/C=C/C=C/C=O | inactive
28 | Oc1cc(Cl)cc(Cl)c1Cl | inactive
29 | Cc1ccc(O)c(N)c1 | inactive
30 | Cc1ccc(S(N)(=O)=O)cc1 | inactive
31 | CCC(Cl)CC(Cl)C(Cl)C(Cl)C(Cl)C(C)Cl (stereo not given) | inactive
32 | C=CC1CO1 (stereo not given) | inactive
33 | N[C@@H](Cc1ccccc1)C(=O)O | inactive
34 | Nc1cc(C(=O)O)c(O)c(S(=O)(=O)O)c1 | inactive
35 | CCCCNCC | inactive
36 | C=CC(=O)CC | inactive
37 | CC(C)S | inactive
38 | CC(=O)OCc1ccc2c(c1)OCO2 | inactive
39 | C=CC(=O)OCCCCCCOC(=O)C=C | inactive
40 | CCOC(=O)C1OC1c1ccccc1 (stereo not given) | inactive
